HCV inhibitor: inhibitors of hepatitis C virus infection; 340,000 compounds, 3.4% hits; Huh7.5.1 HCVcc-Cre infection, luciferase reporter, 44 h; Potency, µM (top dose mostly 41.8 µM), actives largely listed as inhibitors; AID 651820
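Compounds are dispensed onto cells plated 4 h earlier at 1,000 per well, with HCVcc-Cre virus (about 0.5 moi) added next. Following 44 h of culture, luminescent signal is measured for 15 sec after 15 min with substrate at room temperature.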
Pf growth 48h: P. falciparum growth inhibition at 48 hours (one generation). P. falciparum luciferase growth in erythrocytes, 48 h. Potency, µM (series often up to 28.7 µM), most hits filed as inhibitors. 310,000 compounds, 5.9% hits
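Cell-based growth assay: transgenic P. falciparum expressing firefly luciferase, cultured in red cells within RPMI 1640 containing 0.5% w/v Albumax, 24 mM bicarbonate and gentamycin. A drop in luciferase activity indicates inhibition.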
Pf growth 96h: P. falciparum growth inhibition at 96 hours. P. falciparum luciferase reporter growth, 96 h. Potency, µM (highest dose often 28.7 µM), actives largely listed as inhibitors. 320,000 compounds, 6.9% hits. AID 504834
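96 h incubation, 37 C, 5% CO2, of luciferase-reporter P. falciparum-infected RBCs (2% hematocrit, 0.05% parasitemia final) with test compounds; endpoint luminescence.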
HCMV inh: blocks human cytomegalovirus replication | HFF cells, HCMV-luciferase reporter, 72 h; hits give low values | activity change, negative = inhibition, % at 57.5 µM | 410,000 compounds, 4.5% hits; in the data active = activity change below about -60%; inconclusive = no clear call, values can overlap the other calls; inactive = above about -39%
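Compounds were evaluated in HFFs infected with an HCMV luciferase reporter virus (MOI 1 PFU/cell). Luciferase in lysates collected 72 h post infection served as the replication measure.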
A number is an active result; . = inactive; ? = inconclusive; / = no result shown; + = active, no number; [ ] = dose if it differs, or a comment. A selection: hits, their analogues and other compounds. The true share with any hit is near 13%. Unless noted, calls come from the whole dose curve; as a rule, active = well fitted inhibition curve with a large enough effect; inconclusive = small, poorly fitted or top-dose-only effect, or another doubt; inactive = no such curve, though single readings can be large or run the other way.

SMILES	HCV inhibitor	Pf growth 48h	Pf growth 96h	HCMV inh
Cc1cc(OCC(=O)NC2CC2)c2c(C)cc(=O)oc2c1	.	.	.	/
Cc1cccc(NC(=O)c2oc3ccc(S(=O)(=O)N(C)C4CCCCC4)cc3c2C)c1C	/	/	/	-75.3
CCNC(=S)N/N=C/c1ccco1	.	/	?	.
Oc1cc(Nc2ccncc2)cc2cccnc12	/	12µM	?	.
COc1ccc(CC2NCCC3(O)CCCCC23)cc1 (stereo unspecified)	.	/	.	.
Cc1ccc2c(c1)c1c3n2CCN(C(=O)Cn2c(-c4ccccc4)noc2=O)C3CCC1 (stereo unspecified)	?	0.19µM	9.3µM	.
CC1CCN(c2oc(-c3cccs3)nc2S(=O)(=O)c2ccc(Cl)cc2)CC1	/	/	/	.
CC(OC(=O)c1ccccc1NS(=O)(=O)c1cccc(N)c1)C(=O)N(C)Cc1ccccc1 (stereo unspecified)	?	?	?	-72
CCCCN(CCCNC(=O)c1c(C)cc(=O)oc1C)c1ccccc1	3.98µM	?	.	.
OC(COCC1COc2ccccc2O1)CN1CCN(c2ccccc2F)CC1 (stereo unspecified)	.	.	7.38µM	.
CCCc1cc(=O)oc2cc(OCC(=O)NCCc3c[nH]c4ccc(OC)cc34)ccc12	17.8µM	.	?	.
O=C(NNC(=S)NCCc1ccccc1)c1ccc(Br)s1	.	.	9.3µM	.
CNC(=S)N/N=C/c1cn(Cc2ccc(F)cc2)c2ccccc12	32µM	?	?	.
CCOC(=O)N1CCC(NC(=O)c2cc(C(=O)Nc3cccc(C(F)(F)F)c3)ccc2CO)CC1	13µM	.	2.3µM	?
Cc1ccc(-c2nnc(Nc3cccc(Br)c3)c3ccccc23)cc1S(=O)(=O)N1CCCCC1	/	/	/	.
CCN1CCN(Cc2cc(OC)c(OC)cc2[N+](=O)[O-])CC1	.	.	.	.
CCCn1c(C(C)Nc2nc(-c3cc(Cl)c(N)c(Cl)c3)cs2)nc2cc(Cl)c(N3CCCCC3)cc21 (stereo unspecified)	.	?	7.4µM	.
CCN(C(=O)c1cc2cc3ccc(OC)cc3nc2o1)c1cccc(C)c1	/	/	/	.
O=c1[nH]c2ccccc2n1C1CCN(C(CCc2ccccc2)c2nnnn2-c2ccc3c(c2)OCCO3)CC1 (stereo unspecified)	/	/	/	-104
CCOc1ccc2nc(SCC(=O)Nc3ccc4c(c3)OCCO4)[nH]c2c1	.	.	/	.
COCCNC(=O)/C(C#N)=C/C=C/c1ccccc1	.	13µM	?	.
Oc1cc(NCCc2cccnc2)cc2cccnc12	/	12µM	8.3µM	-74
CCCCC(=O)Nc1nc2ccc3nc(C)sc3c2s1	7.9µM	?	10µM	.
Cn1c(SCC(=O)N2CCCc3ccccc32)nnc1-c1c[nH]c2ccccc12	.	13µM	.	.
Cc1cc2nc(-c3nnnn3-c3c(C)cccc3C)c(=O)[nH]c2cc1C	/	/	/	.
SMILES	HCV inhibitor	Pf growth 48h	Pf growth 96h	HCMV inh
O=C(c1ccc2c(c1)OCCO2)C1CCN(C(=O)c2ccc(F)cc2)CC1	?	?	.	.
CCOC(=O)c1c(C)n(C)c2c1cc(OC(C)=O)c1ccccc12	?	.	.	.
Cc1ccc(-c2nnc(Nc3ccc(O)cc3)c3ccccc23)cc1S(=O)(=O)NCc1nc2ccccc2[nH]1	/	/	/	.
Cc1ccc(-c2nnc3ccc(SCC(=O)N4CCCc5ccccc54)nn23)cc1	?	?	10µM	.
O=C(Nc1c(C(=O)N2CCC(N3CCCCC3)CC2)oc2ccccc12)c1ccc(F)cc1	12.6µM	?	?	.
O=C(Nc1ccccc1F)c1cnc(N2CCCCC2)c2ccccc12	/	/	/	.
COc1ccccc1NC(=O)Cn1c(=O)n(CCCCCC(=O)NCc2ccccc2)c(=O)c2sccc21	/	/	/	.
COc1ccc(C(=O)C2CCCN(Cc3cnc(C)s3)C2)cc1OC (stereo unspecified)	.	.	14.7µM	?
Cn1c(SCC(=O)c2ccccc2)nnc1-c1ccc(O)cc1	.	/	.	.
CC1(C)C2CCC1(C)C(NC(=O)/C=C/c1ccccc1)C2 (stereo unspecified)	.	7.38µM	.	.
CCCn1c(C(C)Nc2nc(-c3cccc(Br)c3)cs2)nc2ccccc21 (stereo unspecified)	?	.	?	?
CC(C(=O)N(C)C1CCS(=O)(=O)C1)N1C(=O)/C(=C/c2cccs2)SC1=S (stereo unspecified)	.	?	?	.
COc1ccc2oc(C(=O)NCc3cc(OC)c(OC)cc3OC)c(C)c2c1	16µM	?	?	.
CCOC(=O)C1=CCN(S(=O)(=O)c2ccccc2[N+](=O)[O-])C1c1ccc(C)cc1 (stereo unspecified)	/	/	/	.
COCCNC(=S)N/N=C(\C)CCc1ccc2c(c1)OCO2	.	?	?	-67
CCC(C)C1NC(=O)C(NC(=O)C(CC(C)C)N(C)C(=O)C2CCCN2C(=O)C(C)O)C(C)OC(=O)C(Cc2ccc(OC)cc2)N(C)C(=O)C2CCCN2C(=O)C(CC(C)C)NC(=O)[C@H](C)C(=O)[C@H](C(C)C)OC(=O)CC1O (stereo partly specified)	?	/	/	-97
Oc1cc(Nc2cccnc2)cc2cccnc12	/	10µM	4.1µM	-98
Cc1cccc(C)c1-n1nnnc1C(CCc1ccccc1)N1CCC(n2c(=O)[nH]c3ccccc32)CC1 (stereo unspecified)	/	/	/	-94
CN1C2C=C3C(C#N)=C(N)C(C#N)(C#N)[C@H](c4c(F)cccc4F)[C@H]3C1CC2 (stereo partly specified)	.	?	?	.
CC(C)CNc1nc(Oc2ccc(OCC(N)=O)nn2)nc(N2CCOCC2)n1	/	/	/	.
O=C(COc1ccccc1)Nc1c(C(=O)N2CCC(N3CCCCC3)CC2)oc2ccccc12	.	?	.	-69.5
Cc1ccc(NC(=O)CCC(=O)N2CCSc3ccccc32)cc1	/	/	/	.
COc1cc(NC(=O)C(NS(=O)(=O)c2ccc3c(c2)CCCC(=O)N3)C(C)C)cc(OC)c1 (stereo unspecified)	/	/	/	.
Cc1ccc(C)c(NC(=O)CSc2nc3nccnc3c(=O)n2CCc2c[nH]c3ccccc23)c1	/	/	/	.
CCN1C(=O)[C@@H]2[C@@H](c3ccc(-c4ccc(F)cc4)cc3)N3CCCC[C@@]3(C(=O)OC)[C@@H]2C1=O	.	10µM	?	.
SMILES	HCV inhibitor	Pf growth 48h	Pf growth 96h	HCMV inh
O=C(c1cnc(N2CCOCC2)c2ccccc12)N1CCN(c2ccccc2)CC1	/	/	/	.
CCc1ccccc1NC(=O)C1CCN(S(=O)(=O)c2cn(C)cn2)CC1	/	/	/	.
COC(=O)[C@@]12CCCN1[C@H](c1ccc(-c3ccc(F)cc3)cc1)[C@H]1C(=O)N(C)C(=O)[C@H]12	?	1.2µM	?	.
CCCCN(C)CCCNC(=O)C1CCN(c2nc3ccc(CC)cc3s2)CC1	/	/	/	-107.9
Cc1cc(Nc2cccc(O)c2)c2cccc(Br)c2n1	/	/	/	.
CCOc1ccc(NC(=O)CCc2c(C)nc3c(-c4ccccc4)c(C)nn3c2C)cc1	/	/	/	.
COc1ccc(C(=O)Nc2ccccc2-c2nnn(CC(=O)Nc3ccc4c(c3)OCCO4)n2)cc1	.	.	.	-62.9
COc1ccc(C(CNC(=O)c2cccc(Br)c2)N2CCCC2)cc1 (stereo unspecified)	?	/	?	.
CCC(=O)N(Cc1ccco1)c1nc(-c2ccc(OC)cc2)cs1	?	.	?	.
COc1ccc(Cn2nnnc2C(c2ccccc2Cl)N2CCN(C3CCCC3)CC2)cc1 (stereo unspecified)	.	14.7µM	.	.
O=C(Cn1c(=O)n(-c2ccc(Cl)cc2)c(=O)c2sc3ccccc3c21)NC1CCCCC1	/	/	/	.
Cc1cc(S(=O)(=O)N2CCN(c3ccccc3O)CC2)c(C)s1	.	/	?	.

Screening results from PubChem BioAssay.
